Experimental findings from PubChem BioAssay are described below.

Molecules are shown by their SMILES. Calls of active or inactive are those of the source.

The target in experiment [1] is Albumin (Bos taurus) (UniProt P02769). Kind of experiment: compounds binding labelled BSA control protein – biochemical, small-molecule microarray, Alexa647 label, 635/667 nm fluorescence, artefact control for SMM control protein annotation, profiling panel (AID 1118).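 Further: score merges 667 nm emission intensity and signal-to-noise per printed compound spot.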 The following applies: BSA-A647 binding, fluorescence 635 nm, higher = more signal.
Experiment [2] can be described thus: probe aXIP binding to arrayed compounds – biochemical, NeuroSMM set, 635/667 nm fluorescence, primary screen (AID 1119).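 Further: probe is the protein aXip251-270 applied at 1 µg/mL to compound-printed slides; binding of probe to printed compounds measured as 667 nm fluorescence plus signal to noise.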 The following applies: small-molecule microarray, higher = more signal, called active from +8 up or from −8 down.
Experiment [3] in a line: probe aNOTCH3 binding on compound microarray – biochemical, small-molecule microarray, 635/667 nm fluorescence, primary screen (AID 1120).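 Further: probe is a biotin-tagged antibody raised against NOTCH3 rather than NOTCH3 protein; score merges spot fluorescence near 667 nm with spot signal to noise.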 The following applies: higher = more signal.
Experiment [4] in a line: probe aNOTCH2 binding on compound microarray – biochemical, small-molecule microarray, 635/667 nm fluorescence, primary screen (AID 1121).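 Further: score merges feature fluorescence read at 667 nm with its signal to noise.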 The following applies: higher = more signal.
Experiment [5] deals with Carbonic anhydrase 2 (Homo sapiens) (UniProt P00918). Kind of experiment: compounds binding carbonic anhydrase 2 – biochemical, small-molecule microarray, Alexa647-labelled CAII, profiling panel (AID 1122). The following applies: CAII-A647 binding fluorescence, higher = more signal.
Experiment [6] in a line: COS7 lysate on small-molecule microarray, probe aHis, 635 nm (AID 1123).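 Further: z-score combines 667nm fluorescence intensity with signal-to-noise per printed compound spot.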 Conditions: COS7 cell lysate, fluorescence, higher = more signal.
Experiment [7] is described as follows: probe aLAP1 signal on lysate-treated microarray – cell lysate, small-molecule microarray, COS7 lysate, primary screen (AID 1124).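 Further: lysate comes from COS7 cells expressing LAP1 and is applied at 0.3 µg/mL; score merges spot fluorescence near 667 nm with signal-to-noise over triplicate slides.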 The following applies: probe aLAP1, fluorescence, higher = more signal.
Experiment [8] deals with Sam68 (KHDRBS1). As to the kind of experiment: compounds binding KHDRBS1 protein – biochemical, small-molecule microarray, 635 nm fluorescence, primary screen (AID 1125).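 Further: score merges 667 nm channel intensity with signal to noise over triplicate slides.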 The following applies: higher = more signal.
For experiment [9], the system named is Chordin-like protein 2 (CHRDL2). As to the kind of experiment: compounds binding chordin-like 2 – biochemical, small-molecule microarray, 635 nm fluorescence, primary screen (AID 1126).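 Further: printed compound slides probed with Chrdl2 protein at 4 µg/mL for 1 h at 4 C; score merges 667 nm emission intensity with signal to noise over three replicate slides.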 Conditions: fluorescence 635 nm, higher = more signal.
The target of experiment [10] is Concanavalin-A (Canavalia ensiformis) (UniProt P02866). Kind of experiment: compounds binding concanavalin A lectin – biochemical, small-molecule microarray, Alexa647 label, 635 nm, artefact control for SMM control protein annotation, primary screen (AID 1127).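 Further: z combines 667 nm emission intensity with signal-to-noise across three replicate slides.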 The following applies: ConA-A647 binding fluorescence, higher = more signal.
Experiment [11] is described as follows: compounds binding Alexa647 anti-His antibody – biochemical, small-molecule microarray, 635 nm fluorescence, artefact control for SMM control protein annotation, primary screen (AID 1128).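 Further: score merges feature fluorescence with signal-to-noise for each printed compound spot.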 The following applies: higher = more signal.
Experiment [12] has as its system Human papillomavirus type 1a E7 protein (residues 1-88). Kind of experiment: HPV1a E7 small-molecule binders, primary screen, biochemical, small-molecule microarray, residues 1-88, 635 nm (AID 1129). The following applies: small-molecule microarray binding, fluorescence 635 nm; higher = more signal.
The target in experiment [13] is Focal adhesion kinase 1 (Homo sapiens) (UniProt Q05397). Kind of experiment: PTK2 protein binding on printed compound slides – biochemical, small-molecule microarray, 635/667 nm fluorescence, BSA, DTT, primary screen (AID 1130).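 Further: composite of spot emission at 667 nm and signal to noise over triplicate slides.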 Conditions: 635 nm fluorescence, higher = more signal.
Experiment [14] deals with Fibrinogen (Alexa647-labelled). As to the kind of experiment: Alexa647-fibrinogen binding to printed small molecules – biochemical, small-molecule microarray, 635/667 nm fluorescence, artefact control for SMM control-protein annotation, profiling panel (AID 1131).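 Further: z-score merges 667 nm fluorescence with per-spot signal-to-noise over triplicate slides.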 The following applies: fibrinogen-A647 binding fluorescence, higher = more signal.
For experiment [15], the target named is Follistatin (Homo sapiens) (UniProt P19883). As to the kind of experiment: FST protein binding to printed compounds – biochemical, small-molecule microarray, 635/667 nm fluorescence, primary screen (AID 1132). The following applies: 635 nm fluorescence, higher = more signal.
In experiment [16] the target is Fibroblast growth factor 2 (Homo sapiens) (UniProt P09038). Kind of experiment: basic fibroblast growth factor binding to printed compounds – biochemical, small-molecule microarray, 635/667 nm fluorescence, primary screen (AID 1133). Conditions: FGF2, fluorescence 635/667, higher = more signal.
Experiment [17] in a line: JC-1 mitochondrial potential readout, lung cancer cells – cell-based, A549, JC-1 fluorescence, basal, 24 h, 100 nL, profiling panel (AID 1138).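 Further: A549 lung adenocarcinoma cells under basal conditions with no added stimulus; test concentration not given here.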 Conditions: higher = more signal.
Experiment [18] has as its system Lefty1. Kind of experiment: Lefty1 protein binding to printed compounds – biochemical, small-molecule microarray, 635/667 nm fluorescence, primary screen (AID 1139). Conditions: fluorescence 635/667, higher = more signal.
Experiment [19] has as its system wheat germ agglutinin (Triticum aestivum), Alexa647-labelled. Kind of experiment: Alexa647-WGA lectin binding to printed small molecules – biochemical, small-molecule microarray, 635/667 nm fluorescence, artefact control for SMM control-protein annotation, profiling panel (AID 1140).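 Further: score merges 667 nm feature emission with signal to noise over triplicate slides.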 The following applies: WGA-A647 binding, 635 nm fluorescence, higher = more signal.

Experiment [20] deals with Luciferin 4-monooxygenase (Photinus pyralis) (UniProt P08659). Kind of experiment: inhibition of purified Photinus pyralis luciferase – biochemical, luminescence, purified enzyme, 2006 set, primary screen (AID 1141).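 Further: cell-free assay with purified firefly luciferase at 100 ng per well in PBS; test concentration not given here.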 Conditions: purified firefly luciferase, SteadyGlo luminescence, 30 min; higher = more signal, called active from +8 up or from −8 down.
Sequence of Luciferin 4-monooxygenase (Photinus pyralis) (P08659 whole entry, looked up): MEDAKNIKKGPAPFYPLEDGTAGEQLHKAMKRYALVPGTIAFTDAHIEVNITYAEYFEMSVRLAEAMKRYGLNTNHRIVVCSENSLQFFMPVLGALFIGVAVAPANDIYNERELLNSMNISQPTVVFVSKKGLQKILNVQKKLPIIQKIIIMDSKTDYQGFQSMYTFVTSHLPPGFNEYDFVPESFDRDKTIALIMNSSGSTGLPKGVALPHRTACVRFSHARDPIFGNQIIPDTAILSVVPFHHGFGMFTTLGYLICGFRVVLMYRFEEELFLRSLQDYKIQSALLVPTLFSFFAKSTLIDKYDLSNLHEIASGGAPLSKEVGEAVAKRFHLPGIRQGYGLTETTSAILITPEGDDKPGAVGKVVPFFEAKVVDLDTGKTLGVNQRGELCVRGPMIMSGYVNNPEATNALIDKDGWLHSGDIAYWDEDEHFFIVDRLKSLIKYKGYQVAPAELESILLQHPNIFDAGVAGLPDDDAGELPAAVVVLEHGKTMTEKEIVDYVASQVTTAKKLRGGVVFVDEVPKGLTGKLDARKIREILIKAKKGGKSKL

Sequence of Fibroblast growth factor 2 (Homo sapiens) (P09038 whole entry, looked up): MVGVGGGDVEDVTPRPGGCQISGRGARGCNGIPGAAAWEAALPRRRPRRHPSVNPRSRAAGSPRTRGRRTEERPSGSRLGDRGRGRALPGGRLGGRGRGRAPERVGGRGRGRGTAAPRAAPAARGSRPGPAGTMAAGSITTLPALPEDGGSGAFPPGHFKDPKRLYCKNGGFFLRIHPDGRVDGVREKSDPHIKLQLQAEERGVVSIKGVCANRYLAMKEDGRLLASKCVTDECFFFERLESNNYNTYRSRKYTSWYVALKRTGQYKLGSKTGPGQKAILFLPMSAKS
Sequence of Focal adhesion kinase 1 (Homo sapiens) (Q05397 whole entry, looked up): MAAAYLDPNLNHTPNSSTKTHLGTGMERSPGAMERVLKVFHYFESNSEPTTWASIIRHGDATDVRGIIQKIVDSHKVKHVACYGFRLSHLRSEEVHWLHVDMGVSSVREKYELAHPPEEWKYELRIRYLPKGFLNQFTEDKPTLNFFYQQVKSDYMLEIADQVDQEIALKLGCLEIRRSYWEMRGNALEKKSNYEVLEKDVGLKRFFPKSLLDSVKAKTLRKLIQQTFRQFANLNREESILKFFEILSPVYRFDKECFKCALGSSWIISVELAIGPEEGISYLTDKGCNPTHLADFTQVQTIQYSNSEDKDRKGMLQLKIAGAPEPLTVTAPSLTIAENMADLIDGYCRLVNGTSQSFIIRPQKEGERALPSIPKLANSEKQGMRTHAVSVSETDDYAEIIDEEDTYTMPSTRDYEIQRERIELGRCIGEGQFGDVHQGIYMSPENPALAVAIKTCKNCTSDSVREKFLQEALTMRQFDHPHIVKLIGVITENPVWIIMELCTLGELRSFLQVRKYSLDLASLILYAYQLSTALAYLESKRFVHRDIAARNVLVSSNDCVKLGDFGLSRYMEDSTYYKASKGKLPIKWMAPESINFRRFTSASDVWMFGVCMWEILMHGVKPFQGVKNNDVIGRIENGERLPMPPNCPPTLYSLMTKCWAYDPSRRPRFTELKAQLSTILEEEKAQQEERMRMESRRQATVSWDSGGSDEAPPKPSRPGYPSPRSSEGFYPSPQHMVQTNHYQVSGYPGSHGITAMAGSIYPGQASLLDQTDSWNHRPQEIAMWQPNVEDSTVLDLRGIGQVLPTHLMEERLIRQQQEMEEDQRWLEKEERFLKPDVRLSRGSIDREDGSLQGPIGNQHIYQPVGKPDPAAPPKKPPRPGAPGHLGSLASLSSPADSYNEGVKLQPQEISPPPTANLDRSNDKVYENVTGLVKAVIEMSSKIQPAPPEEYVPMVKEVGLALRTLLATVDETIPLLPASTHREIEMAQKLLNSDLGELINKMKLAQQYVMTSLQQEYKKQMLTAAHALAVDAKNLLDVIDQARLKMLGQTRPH
Sequence of Albumin (Bos taurus) (P02769 whole entry, looked up): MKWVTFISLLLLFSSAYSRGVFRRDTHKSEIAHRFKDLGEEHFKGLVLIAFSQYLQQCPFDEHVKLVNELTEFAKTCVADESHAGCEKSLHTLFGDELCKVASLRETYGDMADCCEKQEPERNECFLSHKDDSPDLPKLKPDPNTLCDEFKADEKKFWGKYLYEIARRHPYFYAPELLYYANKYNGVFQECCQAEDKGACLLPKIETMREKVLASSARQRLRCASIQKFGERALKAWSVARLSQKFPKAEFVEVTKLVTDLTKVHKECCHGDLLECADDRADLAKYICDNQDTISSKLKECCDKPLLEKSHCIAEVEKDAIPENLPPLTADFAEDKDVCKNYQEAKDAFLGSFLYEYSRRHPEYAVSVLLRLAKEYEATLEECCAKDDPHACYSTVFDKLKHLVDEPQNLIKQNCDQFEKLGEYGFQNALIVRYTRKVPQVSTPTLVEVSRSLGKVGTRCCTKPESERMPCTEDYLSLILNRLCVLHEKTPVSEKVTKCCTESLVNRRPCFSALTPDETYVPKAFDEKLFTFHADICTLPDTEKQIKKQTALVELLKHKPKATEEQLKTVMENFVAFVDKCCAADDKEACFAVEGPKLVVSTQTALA
Sequence of Concanavalin-A (Canavalia ensiformis) (P02866 whole entry, looked up): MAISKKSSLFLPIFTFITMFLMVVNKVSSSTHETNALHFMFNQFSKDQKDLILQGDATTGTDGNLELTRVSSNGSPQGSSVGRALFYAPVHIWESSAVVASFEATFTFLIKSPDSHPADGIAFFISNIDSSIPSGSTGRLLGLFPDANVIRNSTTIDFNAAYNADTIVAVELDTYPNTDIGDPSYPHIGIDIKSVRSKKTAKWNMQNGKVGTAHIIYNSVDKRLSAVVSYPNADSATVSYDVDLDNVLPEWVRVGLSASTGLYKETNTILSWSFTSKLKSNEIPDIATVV
Sequence of Follistatin (Homo sapiens) (P19883 whole entry, looked up): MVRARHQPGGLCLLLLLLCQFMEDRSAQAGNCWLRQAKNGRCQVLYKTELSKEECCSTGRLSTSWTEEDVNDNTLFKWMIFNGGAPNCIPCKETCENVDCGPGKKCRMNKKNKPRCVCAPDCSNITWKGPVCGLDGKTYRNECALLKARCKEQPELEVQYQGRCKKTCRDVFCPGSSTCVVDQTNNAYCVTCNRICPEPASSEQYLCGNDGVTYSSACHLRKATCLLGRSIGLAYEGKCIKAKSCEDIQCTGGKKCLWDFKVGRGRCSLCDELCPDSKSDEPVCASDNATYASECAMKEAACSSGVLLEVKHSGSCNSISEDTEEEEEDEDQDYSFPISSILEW

Turning to `C=CCOC(=O)[C@H]1[C@@H]2C(=O)O[C@@H](c3ccccc3)[C@@H](c3ccccc3)N2[C@@H](c2ccc(OCCOC(=O)[C@@H]3C[C@@H]4C(=O)N[C@@H](CC(C)C)C(=O)N4[C@@H]3c3ccc(O)cc3)cc2)[C@]12C(=O)Nc1ccccc12`, the composite z-score in experiment [1] is 0.481; in experiment [3] it was 0.058; in experiment [4] it was -0.0631; in experiment [5], 0.592; in experiment [6] it was 2.62; in [7], 0.545. Moreover, the composite z-score was determined as 1.29 in experiment [8]; 1.25 in experiment [9]; 1.15 in experiment [10]; 2.05 in [11]; 1.21 in [12]; 0.289 in experiment [13]. Further, the composite z-score turned out to be 0.78 in experiment [14]; 1.39 in experiment [15]; 1.83 in experiment [16]; 1.54 in experiment [18]; 0.232 in experiment [19]. Also, the composite Z-score in experiment [2] was 0.183 (inactive). For the same molecule, the z-score is -1.56 in experiment [17] and -0.0838 (inactive) in [20].
As for `CC(C)NC(=O)[C@@]1(C)c2ccccc2C(=O)N(Cc2cc(C(F)(F)F)cc(C(F)(F)F)c2)[C@H]1c1ccc(CO)cc1`, the composite z-score in experiment [1] was -0.47; in experiment [3], -0.165; in [4], -0.123; in experiment [5] it was 0.689; in [6], 2.07; in [7], -0.208. Besides, the composite z-score in experiment [8] was 0.784; in experiment [9] it was -1.39; in experiment [10], 0.0957; in experiment [11], -0.229; in experiment [12], 0.272; in experiment [13], 0.0662. The composite z-score in experiment [14] is -0.285; in experiment [15], -0.101; in experiment [16], -0.741; in experiment [18] it was -0.146; in experiment [19] it was -0.568. For the same molecule, the composite Z-score in experiment [2] was -0.0197 (inactive). Moreover, the z-score in experiment [17] is 1.21; in [20], -0.734 (inactive).
For `COc1cc(Br)cc(C(O)C2C=CC3C(=O)N(C)C(=O)C3N2N2CCCCC2)c1OC` (stereo not given), the composite z-score is 0.435 in [1]; -0.165 in experiment [3]; -0.0708 in experiment [4]; 0.707 in [5]; 1.28 in [6]; 0.112 in experiment [7]. Also, the composite z-score in experiment [8] is -0.309; in experiment [9], -1.39; in experiment [10], 0.18; in experiment [11] it was 0.286; in experiment [12], 0.665; in experiment [13], 0.446. Moreover, the composite z-score was -0.83 in experiment [14]; -1.02 in [15]; -1.38 in experiment [16]; -1.12 in experiment [18]; -0.0965 in experiment [19]. Besides, in experiment [2], the composite Z-score is 1.94 (inactive). Further, the z-score in [17] was -0.85; in experiment [20], -0.141 (inactive).
For `CN1C=C(C(=O)OCCS(C)(=O)=O)C(C(=O)OCCS(C)(=O)=O)=CC(c2ccc(CO)cc2)=CC1C1CC1` (stereo not given), the composite z-score in experiment [1] was -0.0317; in experiment [3], -0.0918; in [4], -0.133; in experiment [5], 0.497; in experiment [6], 0.951; in [7], 0.901. In addition, the composite z-score in experiment [8] was 0.449; in [9], -0.246; in [10], 0.168; in [11], -0.281; in [12] it was 0.138; in [13], 0.0684. In addition, the composite z-score in experiment [14] is 0.28; in experiment [15], 0.126; in experiment [16], -0.101; in experiment [18] it was 0.53; in experiment [19], 0.922. Also, in experiment [2], the composite Z-score was 0.0063 (inactive). In addition, the z-score in experiment [17] is 1.48; in experiment [20] it was -1.5 (inactive).
With `C=C(CCCC)/C(=C/C[C@H](OC(C)=O)c1ccccc1OCCO)c1cc(C(=O)OC)ccc1OC`, the composite z-score in experiment [1] is 0.0908; in [3], -0.141; in experiment [4] it was -0.117; in experiment [5] it was 0.767; in experiment [6] it was 0.0095; in experiment [7], 0.095. Also, the composite z-score in [8] was 0.287; in [9], -0.193; in experiment [10] it was -0.701; in experiment [11], -0.33; in experiment [12], 0.0376; in experiment [13], -0.0155. For the same molecule, the composite z-score in experiment [14] was -0.438; in experiment [15] it was 0.0341; in [16], -0.196; in experiment [18], 0.0742; in [19], -0.4. In experiment [2], the composite Z-score was 0.0578 (inactive). Also, the z-score in experiment [17] is 1.39; in experiment [20], -0.687 (inactive).
